How the values were obtained:
Conditions in all cases: concentration: 1 μM, replicates: in singlicate; n = 1
HASPIN = tested on: T1, HASPIN
T1 construct: gene GSG2

HCK = tested on: HCK
HIPK1 = tested on: HIPK1
HIPK2 = tested on: HIPK2
HIPK3 = tested on: HIPK3
HIPK4 = tested on: HIPK4
HPK1 = tested on: HPK1
HUNK = tested on: HUNK
ICK = tested on: ICK
IGF1R = tested on: IGF1R
IKK-alpha = tested on: T2, IKK-alpha
T2 construct: gene CHUK

IKK-beta = tested on: T3, IKK-beta
T3 construct: gene IKBKB

IKK-epsilon = tested on: T4, IKK-epsilon
T4 construct: gene IKBKE

INSRR = tested on: INSRR
INSR = tested on: INSR
IRAK1 = tested on: IRAK1
IRAK3 = tested on: IRAK3
IRAK4 = tested on: IRAK4
ITK = tested on: ITK
[1] = tested on: JAK1(JH1domain-catalytic)
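Also: KINOMEscan kinase panel screen.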

Compound | %Inh (HASPIN) | %Inh (HCK) | %Inh (HIPK1) | %Inh (HIPK2) | %Inh (HIPK3) | %Inh (HIPK4) | %Inh (HPK1) | %Inh (HUNK) | %Inh (ICK) | %Inh (IGF1R) | %Inh (IKK-alpha) | %Inh (IKK-beta) | %Inh (IKK-epsilon) | %Inh (INSRR) | %Inh (INSR) | %Inh (IRAK1) | %Inh (IRAK3) | %Inh (IRAK4) | %Inh (ITK) | %Inh [1]
CN(C)S(=O)(=O)c1cc(-c2ccc3nccc(-c4cccc(S(N)(=O)=O)c4)c3c2)cnc1N [GSK1669921] | 71% | 0% | 49% | 36% | 44% | 48% | 41% | 0% | 44% | 0% | 0% | 0% | 0% | 24% | 42% | 0% | 29% | 9% | 16% | 12%
COc1ccc(Nc2nccc(NCCNC(=O)c3cc4ccccc4s3)n2)cc1 [GSK1379896] | 0% | 15% | 0% | 0% | 22% | 0% | 44% | 13% | 0% | 0% | 0% | 0% | 0% | 0% | 0% | 0% | 0% | 0% | 8% | 5%
CN1CCN(Cc2cccc(-c3ccc4c(Nc5ccc(Oc6ccccc6)cc5)ccnc4c3)c2)CC1 [GW578342] | 17% | 95.1% | 0% | 2% | 0% | 0% | 25% | 11% | 0% | 5% | 5% | 0% | 12% | 6% | 0% | 13% | 0% | 0% | 9% | 21%
Nc1ncnc2c1nc(-c1ccccc1)n2-c1ccccc1 [SKF-97293] | 38% | 27% | 7% | 16% | 35% | 9% | 21% | 0% | 19% | 12% | 50% | 44% | 12% | 16% | 7% | 39% | 40% | 10% | 8% | 0%
COc1ccc(CNC(=O)NC2CCN(c3ccnc(Nc4ccc(F)cc4)n3)CC2)cc1 [GSK1379788] | 6% | 0% | 0% | 0% | 9% | 0% | 37% | 14% | 0% | 0% | 1% | 0% | 11% | 0% | 0% | 17% | 24% | 0% | 0% | 11%
Cc1cccc(Nc2nc(N[C@H]3CCNC3)ncc2C(N)=O)c1.Cl [GSK2197149] | 54% | 82% | 21% | 8% | 30% | 0% | 88% | 0% | 0% | 2% | 35% | 12% | 13% | 0% | 16% | 21% | 1% | 76% | 21% | 0%
Cl.Cl.NCC(NCc1ccc(-c2ccnc3[nH]ccc23)s1)c1ccccc1 (centres unmarked) [GSK1321565] | 99.8% | 0% | 53% | 55% | 71% | 49% | 66% | 0% | 0% | 0% | 68% | 74% | 39% | 0% | 0% | 71% | 20% | 7% | 13% | 29%
Cc1ccc(F)c(C(=O)Nc2cccc(-c3nn4ccccc4c3-c3ccnc(Nc4cccc(F)c4)n3)c2)c1F [GSK361061] | 1% | 94.4% | 0% | 0% | 14% | 57% | 21% | 11% | 0% | 41% | 0% | 0% | 22% | 26% | 25% | 0% | 17% | 3% | 43% | 9%
C[C@@H]1CC[C@@H](C(=O)Nc2ccccc2)CN1c1cc(-c2ccc3c(N)n[nH]c3c2)nc(N)n1 [GSK2286062] | 5% | 0% | 0% | 0% | 0% | 25% | 36% | 11% | 0% | 23% | 0% | 0% | 25% | 0% | 25% | 0% | 0% | 0% | 1% | 2%
COc1cccc(-c2ccc3c(NC(=O)C4CC4)n[nH]c3n2)c1 [SB-710903] | 32% | 0% | 0% | 0% | 41% | 10% | 41% | 1% | 23% | 17% | 50% | 26% | 52% | 0% | 0% | 57% | 0% | 27% | 6% | 9%
